This passage reports inhibition results from ChEMBL document CHEMBL3433997, “St. Jude Leishmania screening dataset” (2016).

The structures appear in SMILES notation.

The inhibition is the change of the read-out against control, counted positive when it falls.

The target of the first assay is Solute carrier family 2, facilitated glucose transporter member 1 (Homo sapiens) (UniProt P11166). The assay is described as follows: ST_JUDE_LEISH: Cytotoxicity at 2uM final concentration against transgenic Leishmania Mexicana promastigotes LmGLUT1 that are glucose transport deficient and complemented with the human glucose transporter GLUT1. Activity is measured by DNA content using SYBR green in vitro. Type of assay: functional.
Sequence of Solute carrier family 2, facilitated glucose transporter member 1 (Homo sapiens) (P11166 whole entry): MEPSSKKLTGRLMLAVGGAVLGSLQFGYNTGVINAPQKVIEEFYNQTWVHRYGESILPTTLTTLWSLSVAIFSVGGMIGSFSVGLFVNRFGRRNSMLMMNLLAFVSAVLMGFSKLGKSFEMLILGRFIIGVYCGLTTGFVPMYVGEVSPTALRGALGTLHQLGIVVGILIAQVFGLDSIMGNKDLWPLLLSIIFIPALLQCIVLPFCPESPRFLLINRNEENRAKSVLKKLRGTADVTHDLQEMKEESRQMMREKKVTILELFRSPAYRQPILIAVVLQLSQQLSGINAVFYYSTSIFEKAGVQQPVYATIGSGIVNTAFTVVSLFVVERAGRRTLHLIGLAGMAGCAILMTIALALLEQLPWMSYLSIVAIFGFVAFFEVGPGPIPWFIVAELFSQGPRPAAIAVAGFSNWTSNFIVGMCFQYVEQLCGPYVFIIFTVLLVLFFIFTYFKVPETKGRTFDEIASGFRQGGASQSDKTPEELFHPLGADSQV
For `O=C(NC1CC1c1ccccc1)N(CCCn1ccnc1)Cc1csc(-c2ccc(CNCc3ccccc3)cc2)n1` (stereo not drawn), the inhibition was determined as 1.52%.

As for `Cc1cc(O)nc(NC(=N)NOCc2ccccc2)n1`, the inhibition is -1.66%. The same measure, in the same setting: then `CCCCCCNC(=N)c1ccc2[nH]c(-c3ccc(O)cc3)nc2c1`, with 3.58%; and `COc1ccc(-c2cccc(NC(=O)c3ccc(Cl)cc3)c2)cc1CN1CCCN(C)CC1`, with 7.89%; and `COc1ccc2c(N/N=C/c3ccccc3[N+](=O)[O-])ccnc2c1`, with 4.94%. In the case of `O=C(Nc1cc(Cl)cc(Cl)c1)c1cnn(-c2ccc(F)cc2)c1C1CCNCC1`, the inhibition was -0.33%. The same measure, in the same setting: then `COc1ccc2nccc([C@@H](O)CN3CCC(NCc4nc5c([N+](=O)[O-])cccc5[nH]4)CC3)c2c1`, with 2.43%; and `O=C(Nc1ccc(Cl)cc1)c1cccc(CN2CCCN(Cc3cccc(O)c3)CC2)c1`, with -0.2%.

Another assay addresses Hexose transporter 1 (Plasmodium falciparum) (UniProt O97467). As to the kind of experiment: ST_JUDE_LEISH: Cytotoxicity at 2uM final concentration against transgenic Leishmania Mexicana promastigotes LmPfHT that are glucose transport deficient and complemented with the Plasmodium falciparum hexose transporter. Activity is measured by DNA content using SYBR green in vitro. The format is functional.
For `CC(=O)Oc1c(C(=O)C2CCC(C(C)(C)C)CC2)c(OC(C)=O)c2ccccc2c1OC(C)=O` (stereo not drawn), the inhibition turned out to be 11.5%. Take `CCOC(=O)c1cccc(NC(=N)Nc2nc(C)cc(NCCc3ccccc3)n2)c1`: the inhibition was 7.16%. Take `COc1cccc(Nc2nc(C)cc(Nc3cccc(C#N)c3)n2)c1`: the inhibition was 19.2%. The same measure, in the same setting: the result for `CC(C)CNC(=O)CN1C(=O)C(c2ccccc2)(c2ccccc2)N=C1N` reads 4.66%; that for `CCOc1ccc(OCC(=O)Nc2nc(-c3ccc(OC)cc3)c(C)s2)cc1`, 1.74%; that for `COc1ccc2ncc(Cl)c([C@H](O)CN3CCC(NCc4cc5c(cn4)OCCO5)CC3)c2c1`, 7.96%. On the same count and under the same terms, the result for `CCCOc1ccc(-c2nonc2NC(=O)c2ccccc2OC)cc1OCCC` reads 14.6%; that for `Nc1nc(N)c2c(ccc3nn(Cc4cccnc4)cc32)n1`, 5.44%; that for `Nc1nc(N)c2c(ccc3c2ccn3Cc2cccc(F)c2)n1`, 104%. Still for that read-out and setting: the result for `N#Cc1cc(C(=O)c2cc(Cl)ccc2O)cn(-c2cccc(C(F)(F)F)c2)c1=O` reads 7.71%. Turning to `CN1CCC(C(=O)Nc2ccc(-c3ccc(-c4nc5ccccc5[nH]4)cc3)cc2)CC1`, the inhibition was 1.48%. As to `COc1ccc(CNCC(C)(C)c2nc(-c3ccc(Cl)c(O)c3)c(-c3ccncc3)[nH]2)cc1`, the inhibition was 0.9%. With `CCCC(C)N(Cc1ccc(C(C)(C)C)cc1)C(=O)c1cccc(OC)c1` (stereo not drawn), the inhibition was -0.47%.

In the case of `Cc1ccc(C)c2sc(N3CCN(C(=O)c4ccc([N+](=O)[O-])o4)CC3)nc12`, the inhibition amounted to 38.4%. On to `O=c1c2ccc(Sc3ccccn3)cc2n(-c2ccccc2)c2cc(Sc3ccccn3)ccc12`, for which the inhibition worked out at 0.77%. The same measure, in the same setting: the result for `CC(C)(C)c1cc(C(=O)Nc2cccnc2)cc(C(=O)Nc2cccnc2)c1` reads 1.97%; that for `O=C(/C=C/c1ccc(Cl)c(Cl)c1)NC1CCN(CCNC(=O)c2cccc(Cl)c2)CC1`, 3.11%; that for `CCNc1cc(C(=O)N[C@@H](Cc2ccccc2)[C@H](O)CNCc2cccc(OC)c2C)cc(N2CCCCS2(=O)=O)c1`, 1.66%. The same measure, in the same setting: then `CCCNCc1ccc(-c2ccc(CN(CCOC)C(=O)c3ccco3)cc2)nc1`, with 0.17%. On the same count and under the same terms, the result for `CCc1cc(-c2onc(C(F)(F)F)c2-c2ccccc2)c(O)cc1OC` reads 3.34%. Turning to `O=C(NCc1cccc(Cl)c1)c1ccc(CNC2CCN(Cc3ccccc3)CC2)cc1`, the inhibition was -0.25%. For the compound `O=C(CNCC1CCCCC1)Nc1cc(C(F)(F)F)ccc1Cl`, the inhibition is 0.51%. On to `O=C(N[C@H]1CCN(Cc2ccc(OC3CCN(Cc4ccccc4)CC3)cc2)C1)c1ccc(Cl)c(Cl)c1`, for which the inhibition was -1.3%. Same read-out and setting: the result for `Cc1ccc(N)cc1-c1nc(NC2CC(C)(C)NC(C)(C)C2)nc2c1ccc(=O)n2-c1c(F)cccc1F` reads 1.28%. Same read-out and setting: then `Cc1cc2ccc(-c3cccc(CN)c3)cc2nc1N`, with 1.15%; and `Nc1nccc2ccc(-c3cccc4ncccc34)cc12`, with 0.04%. Still for that read-out and setting: then `CCC1CN2CCc3c([nH]c4ccccc34)C2CC1CC1=NCCc2c1[nH]c1ccccc21` (stereo not drawn), with 3.33%; and `OC(CNCc1cccc(Oc2ccc(Cl)cc2)c1)c1cccc(C(F)(F)F)c1` (stereo not drawn), with 1.81%. On to `Cc1cc(N[C@@H](CC(C)C)C(=O)NCCOc2ccccc2)nc(NCCOc2ccccc2)n1`, for which the inhibition came to 1.16%. In the case of `Nc1c2c(nc3ccc(C(=O)Nc4cc(I)c(O)c(I)c4)cc13)CCCC2`, the inhibition stood at 1.9%. Same read-out and setting: the result for `O=C(N[C@H]1CCN(Cc2ccc(OCCCN3CCCCC3)cc2)C1)c1ccc(Cl)c(Cl)c1` reads 3.98%; that for `OC(CNCCCc1ccccc1)c1cc(OCc2ccccc2)cc(OCc2ccccc2)c1` (stereo not drawn), 2.05%.

On to `O=C(NC1CC1c1ccccc1)N(CCCn1ccnc1)Cc1csc(-c2ccc(CNCc3ccccc3)cc2)n1` (stereo not drawn), for which the inhibition was 1%. On the same count and under the same terms, then `Cc1cc(O)nc(NC(=N)NOCc2ccccc2)n1`, with 1.03%. Same read-out and setting: then `CCCCCCNC(=N)c1ccc2[nH]c(-c3ccc(O)cc3)nc2c1`, with 4.17%.
